# Measured values published in ChEMBL document CHEMBL3988442, “University of Dundee, Small-Polar-MMV Screening Library” (2021).
# Among all 48,000 compounds or so, about 13,000 (27%) showed an effect of 50% or more. The list shows a part of the results.
# Test system: Wolbachia pipientis
# Test: Anti-Wolbachia Cell-Based Screen
# Type: functional
# Set-up: scale not given: in the data most compounds retested in dose-response had high values
# Settings: 5 µM
row,Compound,Percent Effect [%]
1,Cc1csc(C2(NCC(O)COc3ccc(F)cc3)CCC2)n1 (stereo not given),-11.72
2,Cc1cc(C[C@@H]2COC[C@@H]2NC(=O)Cn2c(=O)oc3ccccc32)on1,-2.365
3,COc1cc(C)cc(-c2nc3c([nH]2)CCNC3)c1OC,7.084
4,CN(C)c1cccc(CNC(=O)Nc2ccc3[nH]nnc3c2)n1,0.1018
5,COc1ccc(CNCC2CCN(c3ccccc3OC)C2)cc1O (stereo not given),114.3
6,Cl.O=C(NCCn1nc(C2CCNC2)c2cccnc21)c1ccccn1 (stereo not given),108.3
7,COc1ccc2cc(CNc3c(C)nn(C(C)C)c3C)ccc2c1,-4.986
8,O=C(NC1CC1)C1CCCN1c1ncnc2ccsc12 (stereo not given),-11.59
9,CS(=O)(=O)CCCSCc1ccc(Br)c(F)c1,-6.245
10,O=C(c1cccnc1-c1ccc2c(c1)OCCO2)N1CCCC1,-9.168
11,COc1cc(N2CC[C@@H]3O[C@@H](C(=O)NCCN(C)C)C[C@@H]32)ncn1,104.9
12,Cc1cc(C(=O)N2CCNC(=O)CC2)c(C)n1CC(F)(F)F,-3.477
13,CSc1ccc(C(=O)C2CCCN(C(=O)CCn3cncn3)C2)cc1 (stereo not given),108
14,CNC1CCCN(Cc2noc(C3CC3)n2)C1.Cl (stereo not given),-6.036
15,O=C(NCc1cc[nH]n1)N1CCN(c2ccccc2Cl)CC1,14.41
16,Cc1csc(C2CCCN(C(=O)c3cnn4ccc(C)nc34)C2)n1 (stereo not given),-3.808
17,O=C(N[C@@H]1CCN(c2ncc(Cl)cc2Cl)C[C@H]1O)c1cnccn1,-4.452
18,N#Cc1cc(F)c(NCCCOCC2CCOC2)c(F)c1 (stereo not given),-9.574
19,O=C1CC2(CCN(c3nccc(-c4cc(C(=O)O)ccn4)n3)CC2)CN1,4.533
20,O=C(c1csc(-c2ccco2)n1)N(CC1CCOC1)C1CC1 (stereo not given),-4.102
21,COCC(=O)N1CCn2c(CN3CCN(C)CC3)cnc2C1.O=C(O)C(F)(F)F.O=C(O)C(F)(F)F,-7.166
22,CN1C[C@@H](F)[C@@H](OCc2nc3ccccc3[nH]2)C1,-2.12
23,CC(C)(NCC(=O)NCC1CC1)c1ccc2c(c1)OCCO2,87.25
24,CCc1ncc(C(=O)NCCNc2ccncc2)s1,82.39
25,Cc1ccc(C(=O)N2CCC3(CCN(c4ccsc4)C3=O)C2)cn1.O=C(O)C(F)(F)F (stereo not given),44.84
26,CN(C)Cc1cc(-c2nccn2CCn2cccn2)ccc1O,-0.09991
27,COc1ncnc(N)c1CNCCc1ccc(-n2cccn2)cc1,93.72
28,NC(=O)c1nc2c(s1)CCN(C(=O)Nc1ccccc1)CC2,118.3
29,CC(C)c1cccc(-n2cc(O)c(C(=O)NCCC(=O)N(C)C)n2)c1,-3.512
30,CCS(=O)(=O)N1CCN(C(C)c2ncc(-c3ccccc3)o2)CC1 (stereo not given),106.9
